The supplement of paper PMC10498489
The whole screen tested about 2,300 compounds, of which about 330 (14%) showed activity. The list is a sample of the results. Unmarked numbers belong to inactive results.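 How the source made its calls: active = median modified Z-score above 1.96; inactive = 1.96 or below.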

system: HepG2 Srxn1-GFP reporter cells (+30 nM CDDO-Me); assay: Srxn1-GFP intensity median modified Z-score relative to plate median; higher = stronger NRF2 / oxidative stress reporter activation, active = hit call of the paper; conditions: 10 µM; exposure time: 24h
Procedure, shortened: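 Compound at 10 μM was applied with an NRF2 activator at 30 nM to HepG2 Srxn1-GFP BAC reporter cells for 24 h, in DMSO at no more than 0.1%, using three replicate 96-well plates seeded at 20,000 cells per well. Fixed, Hoechst-stained cells were imaged confocally and cytoplasmic GFP was scored for each cell, with images under 100 cells left out. The figure reported is the replicate median of the per-plate modified Z-score of GFP intensity. Scaling relied on 1.4826 × median absolute deviation.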

Row | SMILES | Srxn1-GFP intensity median modified Z-score
1 | NC(=O)CN1CCCCCCC1=O | 0.32
2 | CC1CCN(CCCC(=O)c2ccc(F)cc2)CC1 [euspeclibcmpd1905] | 1.19
3 | N=c1nc(-c2cc(Cl)ccc2Cl)[nH]c(=N)[nH]1 [euspeclibcmpd1188] | 0.145
4 | C=C[C@@]1(C)CC(=O)[C@@]2(O)[C@](C)(O1)[C@@H](OC(C)=O)[C@@H](O)C1C(C)(C)CC[C@H](O)[C@@]12C (some centres not stated) [euspeclibcmpd604] | -1.15
5 | CC(C)=CCc1c2c(c3occ(-c4ccc(O)c(O)c4)c(=O)c3c1O)C=CC(C)(C)O2 [euspeclibcmpd1728] | 156 (active)
6 | O=C(O)CCNC(=O)c1ccc(N=Nc2ccc(O)c(C(=O)O)c2)cc1 [euspeclibcmpd2245] | -0.361
7 | CN(C)c1ccc(C(=C2C=CC(=[N+](C)C)C=C2)c2ccc(N(C)C)cc2)cc1 [euspeclibcmpd139] | 8.6 (active)
8 | CSc1ccc2c(c1)C(N1CCN(C)CC1)Cc1ccccc1S2 (stereo not drawn) [euspeclibcmpd1144] | 28.4 (active)
9 | CC1(C)S[C@@H]2[C@H](N3C(=O)C(c4ccccc4)NC3(C)C)C(=O)N2C1C(=O)O (stereo partly drawn) [euspeclibcmpd2360] | -0.502
10 | COc1ccc(C(=O)CC(=O)O)c2c1C=CC(C)(C)O2 [euspeclibcmpd1976] | -0.441
11 | O=c1c2ccccc2[nH]c2ccccc12 | 0.588
12 | O=C(C(=O)c1ccccc1)c1ccccc1 | 1.75
13 | CCN(CC)CCNC(=O)c1cc(S(C)(=O)=O)ccc1OC [euspeclibcmpd525] | -0.717
14 | CN1C(C(=O)N=c2cccc[nH]2)C(=O)c2sccc2S1(=O)=O (configuration not stated) [euspeclibcmpd536] | -0.404
15 | C[N+](C)(C)CCCCCC[N+](C)(C)C [euspeclibcmpd1134] | -0.198
16 | O=C(C=Cc1ccc(O)c(O)c1)OCCc1ccccc1 [euspeclibcmpd1775] | 3.45 (active)
17 | NCCC(=O)NC(Cc1c[nH]cn1)C(=O)O (stereo not drawn) [euspeclibcmpd1431] | -0.178
18 | CC(C)CCCC(C)[C@H]1CCC2C3CC=C4C[C@@H](OC(=O)c5ccccc5)CC[C@]4(C)C3CC[C@@]21C (some centres not stated) [euspeclibcmpd2185] | -0.487
19 | COc1cc(OC)c(C(=O)CCCN2CCCC2)c(OC)c1 [euspeclibcmpd1235] | -0.587
20 | COc1ccc(-c2cc(=O)c3c(O)c(OC)c(O[C@H]4O[C@H](CO[C@@H]5O[C@@H](C)[C@H](O)[C@@H](O)[C@H]5O)[C@@H](O)[C@H](O)[C@H]4O)cc3o2)cc1 [euspeclibcmpd1421] | -0.512
21 | Cc1cc(CC(C)CC(C)(C)C)n(O)c(=O)c1 (stereo not drawn) [euspeclibcmpd627] | 0.455
22 | CON=C1CN(c2nc3c(cc2F)c(=O)c(C(=O)O)cn3C2CC2)CC1CN (stereo not drawn) [euspeclibcmpd871] | -0.00523
23 | C=C1CCC(c2cc(O)oc2O)C(=O)CCC2C1CC2(C)C (configuration not stated) [euspeclibcmpd1822] | -0.357

Row | SMILES | Srxn1-GFP intensity median modified Z-score
24 | COc1cc(Cc2c[nH]c(=N)[nH]c2=N)cc(OC)c1OC [euspeclibcmpd310] | 0.316
25 | CCCCCCCCCCCCCCCC[N+](C)(C)CCN(Cc1ccc(OC)cc1)c1ncccn1 [euspeclibcmpd626] | 1.67
26 | CC(=O)OCC(=O)[C@@]12N=C(C)O[C@@H]1CC1C3CC=C4CC(=O)C=C[C@]4(C)C3[C@@H](O)C[C@@]12C (some centres not stated) [euspeclibcmpd781] | -0.377
27 | CN1C(=O)OC(C)(C)C1=O [euspeclibcmpd801] | -0.117
28 | CCCCC(O)c1ccccc1 (stereo not drawn) [euspeclibcmpd2082] | -0.178
29 | Oc1c(C2=CC[C@@H](c3ccc(Cl)cc3)CC2)c(O)c2ccccc2c1O [euspeclibcmpd664] | 37.9 (active)
30 | CCC(N)C12CC3CC(CC(C3)C1)C2 (configuration not stated) | 0.333
31 | O=C1O[C@H](C(O)CO)C(O)=C1O (some centres not stated) [euspeclibcmpd2046] | -0.841
32 | CCCCOc1ccc(C(=O)CCN2CCCCC2)cc1 [euspeclibcmpd107] | 3.53 (active)
33 | Nc1ccc(S(=O)(=O)N=c2cnc3ccccc3[nH]2)cc1 [euspeclibcmpd2157] | 0.000648
34 | COc1ccc(Cc2c[nH]c(=N)[nH]c2=N)cc1OC [euspeclibcmpd456] | -0.0911
35 | CN1CCc2c(c3ccccc3n2Cc2ccccc2)C1 [euspeclibcmpd1060] | -0.511
36 | COc1ccc(-c2coc3cc(O)cc(O)c3c2=O)cc1 [euspeclibcmpd1972] | -0.252
37 | N=c1ncn([C@@H]2O[C@H](CO)[C@@H](O)[C@H]2O)c(=O)[nH]1 [euspeclibcmpd436] | 15.1 (active)
38 | CCS(=O)(=O)N1CCCC(C(=O)NCCCN(C)OC)C1 (configuration not stated) | 0.974
39 | C/C=C/CC(C)C(O)C1C(=O)NC(CC)C(=O)N(C)CC(=O)N(C)C(CC(C)C)C(=O)NC(C(C)C)C(=O)N(C)C(CC(C)C)C(=O)NC(C)C(=O)NC(C)C(=O)N(C)C(CC(C)C)C(=O)N(C)C(CC(C)C)C(=O)N(C)C(C(C)C)C(=O)N1C (configuration not stated) [euspeclibcmpd445] | 8.19 (active)
40 | c1ccc(C(c2ccccc2)(c2ccccc2)n2ccnc2)cc1 | 1.95
41 | O=C(/C=C/C(=O)Oc1ccccc1C(=O)O)Oc1ccccc1C(=O)O [euspeclibcmpd1772] | -0.354
42 | CCC(CCC(C)[C@H]1CCC2C3CC=C4C[C@@H](O)CC[C@]4(C)C3CC[C@@]21C)C(C)C (some centres not stated) [euspeclibcmpd1675] | -0.236
43 | C[C@@H]1CC[C@H]2[C@@H](C)C(O)O[C@@H]3O[C@]4(C)CC[C@@H]1[C@]32OO4 (some centres not stated) [euspeclibcmpd1251] | 3.33 (active)
44 | CON=C(C(=O)NC1C(=O)N2C(C(=O)O)=C(C[N+]3(C)CCCC3)CSC12)c1csc(=N)[nH]1 (stereo not drawn) [euspeclibcmpd504] | 35.8 (active)
45 | NC(=O)c1ccc([N+](=O)[O-])cc1Cl [euspeclibcmpd514] | -0.559
46 | CC(=O)O[C@H]1CC2CCC3C(CC[C@@]4(C)C3C[C@H]([N+]3(C)CCCCC3)[C@@H]4OC(C)=O)[C@@]2(C)C[C@@H]1N1CCCCC1 (some centres not stated) [euspeclibcmpd853] | -0.182

Row | SMILES | Srxn1-GFP intensity median modified Z-score
47 | N=C(N)N=C(N)N1CCOCC1 [euspeclibcmpd1191] | -0.583
48 | Cc1cc(-c2ccc(N=Nc3ccc4c(S(=O)(=O)O)cc(S(=O)(=O)O)c(N)c4c3O)c(C)c2)ccc1N=Nc1ccc2c(S(=O)(=O)O)cc(S(=O)(=O)O)c(N)c2c1O [euspeclibcmpd2073] | -1.03
49 | NC[C@@H]1O[C@H](O[C@@H]2[C@@H](CO)OC(O[C@@H]3[C@@H](O)[C@H](N)C[C@H](N)[C@H]3O[C@H]3O[C@H](CO)[C@@H](O)[C@H](O)[C@H]3N)[C@@H]2O)[C@H](N)[C@@H](O)[C@@H]1O (some centres not stated) [euspeclibcmpd563] | -0.129
50 | COc1ccc(-c2oc3ccccc3c(=O)c2OC)cc1 [euspeclibcmpd1341] | 0.287
51 | CC(C)(O)CC[C@@H](O)[C@](C)(O)[C@@H]1CC[C@@]2(O)C3=C(CC[C@]12C)[C@@]1(C)C[C@H](O)[C@H](O)CC1C(=O)C3 (stereo partly drawn) [euspeclibcmpd1686] | 0.91
52 | CCCCc1nc(Cl)c(CO)n1Cc1ccc(-c2ccccc2-c2nn[nH]n2)cc1 [euspeclibcmpd678] | -0.235
53 | COc1cc(O)c2c(=O)c(OC)c(-c3ccc(OC)c(OC)c3)oc2c1 [euspeclibcmpd1656] | -0.275
54 | CN1CCC(=C2c3ccccc3C=Cc3ccccc32)CC1 [euspeclibcmpd890] | 7.54 (active)
55 | C[C@]12CCC(=O)CC1=C1C[C@@H]1C1C2CC[C@@]2(C)C1[C@@H]1C[C@@H]1[C@@]21CCC(=O)O1 (some centres not stated) [euspeclibcmpd608] | -0.491
56 | S=c1[nH]c2ccccc2s1 [euspeclibcmpd1954] | -0.455
57 | CN(C)CC/C=C1/c2ccccc2COc2ccccc21 [euspeclibcmpd104] | 1.4
58 | NS(=O)(=O)c1ccc(C(=O)O)cc1 [euspeclibcmpd1180] | 0.0784
59 | Cc1ccc(C(=O)c2ccc(CC(=O)O)n2C)cc1 [euspeclibcmpd2405] | 0.508
60 | CCCCCCCCCCC[C@@H](C[C@H]1OC(=O)C1CCCCCC)OC(=O)C(CC(C)C)NC=O (some centres not stated) [euspeclibcmpd681] | -0.557
61 | CC(C)CC(N)C(=O)NC(C)C(=O)O (stereo not drawn) [euspeclibcmpd1745] | 0.124
62 | N=C(N)SCCN [euspeclibcmpd1761] | 3.8 (active)
63 | CC1(C)CC2C(=O)CCC3OC3(C)CCC21 (stereo not drawn) [euspeclibcmpd2011] | -0.362
64 | CC(=O)Oc1ccccc1C(=O)N=c1[nH]cc([N+](=O)[O-])s1 [euspeclibcmpd615] | 2.79 (active)
65 | O=C1C[C@@H](c2ccc(O)cc2)Oc2cc(O)cc(O)c21 [euspeclibcmpd1328] | 0.815
66 | Cc1cc(-n2c(=O)[nH]c(=O)n(C)c2=O)ccc1Oc1ccc(SC(F)(F)F)cc1 [euspeclibcmpd839] | 2.22 (active)
67 | N[C@@H](CC(=O)N1CCn2c(nnc2C(F)(F)F)C1)Cc1cc(F)c(F)cc1F [euspeclibcmpd2166] | 12.2 (active)
